Only some compounds are listed: those with a hit (about 1.8% of all), similar ones and a draw of the others.
Fam108B counter = Fam108B inhibition, counter-screen for RBBP9 inhibitors. recombinant Fam108B, FP-Rh probe fluorescence polarization. inhibition, % at 9.51 µM. actives 0.33% (n = 300,000). AID 1947;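 active = inhibition above the screen mean inhibition plus 3 SD, computed separately per campaign, cut at about 18% in these data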;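 note: inhibitors lower polarization as less probe binds the enzyme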
LYPLA1 inh = counter-screen for PME1 inhibitors: inhibitors of human LYPLA1 | recombinant LYPLA1, FP-Rh probe fluorescence polarization | AID 2174 | inhibition, % at 5.9 µM | actives 0.16% (n = 320,000) | O75608;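 active = inhibition above the mean of all tested compounds plus 3 SD, set per campaign, cut at about 14% in these data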;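 note: inhibitors block serine hydrolase probe labeling of LYPLA1 so polarization falls; 0% = enzyme with DMSO and 100% = wells lacking LYPLA1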
PME-1 primary = PME-1 (human) inhibition. inhibition, % at 5.9 µM. recombinant PME-1, FP-Rh probe fluorescence polarization. actives 0.53% (n = 320,000). AID 2130. Q9Y570;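 active = inhibition above the campaign mean of all compounds plus 3 SD, cut at about 26% in these data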;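 note: competitive labeling of PME-1 active site by serine hydrolase directed probe; 0% = PME-1 with DMSO and 100% = wells lacking PME-1 enzyme; inhibitors block probe labeling so polarization falls and inhibition rises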
Target sequence (Q9Y570 whole entry, looked up): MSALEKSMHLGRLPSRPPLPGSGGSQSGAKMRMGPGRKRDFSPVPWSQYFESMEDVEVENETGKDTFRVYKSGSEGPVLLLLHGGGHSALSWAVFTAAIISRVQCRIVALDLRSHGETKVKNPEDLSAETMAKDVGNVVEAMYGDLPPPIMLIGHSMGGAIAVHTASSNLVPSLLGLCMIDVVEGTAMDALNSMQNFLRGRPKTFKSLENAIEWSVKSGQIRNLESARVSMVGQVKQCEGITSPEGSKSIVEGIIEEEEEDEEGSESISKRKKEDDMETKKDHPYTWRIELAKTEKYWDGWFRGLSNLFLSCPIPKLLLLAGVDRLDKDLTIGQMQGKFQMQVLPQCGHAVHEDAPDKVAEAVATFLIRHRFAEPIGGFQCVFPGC
LYPLA2 inh = LYPLA2 (human) inhibition in PME1 counter-screen. actives 0.38% (n = 320,000). O95372. recombinant LYPLA2, FP-Rh probe fluorescence polarization. inhibition, % at 5.9 µM;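 active = inhibition above the screen-wide mean plus 3 SD, limit set per campaign, cut at about 26% in these data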;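 note: 0% = LYPLA2 with DMSO and 100% = wells lacking LYPLA2 enzyme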
Target sequence (O95372 whole entry, looked up): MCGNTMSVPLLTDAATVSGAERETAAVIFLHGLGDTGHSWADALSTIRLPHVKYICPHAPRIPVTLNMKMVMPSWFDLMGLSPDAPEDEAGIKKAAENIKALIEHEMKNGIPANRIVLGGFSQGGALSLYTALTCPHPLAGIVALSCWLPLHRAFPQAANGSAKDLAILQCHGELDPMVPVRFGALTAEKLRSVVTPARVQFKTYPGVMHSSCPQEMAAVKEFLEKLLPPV
GSTO1 inh = GSTO1 inhibition, counter-screen for RBBP9 inhibitors; P78417; recombinant GSTO1, activity-based probe fluorescence polarization; inhibition, % at 5.96 µM; actives 1.1% (n = 300,000); AID 1974;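 active = inhibition above the campaign mean inhibition plus 3 SD, cut at about 35% in these data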;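 note: 0% = GSTO1-1 with DMSO and 100% = wells lacking GSTO1-1 enzyme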
PAD4 FP inh = blocks human protein arginine deiminase 4; Q9UM07; recombinant PAD4, RCA probe fluorescence polarization; inhibition, % at 6.36 µM; actives 0.41% (n = 330,000);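 active = percent inhibition above a cutoff equal to the mean of all tested compounds plus 3 SD, cut at about 15% in these data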;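 note: 0% = PAD4 with RCA probe and DMSO and 100% = probe without PAD4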
LYPLA1 conf = counter-screen for PME1 inhibitors: confirmation of human LYPLA1 inhibitors; actives 69% (n = 480); inhibition, % at 5.9 µM; shares compounds with LYPLA1 inh; recombinant LYPLA1, FP-Rh probe fluorescence polarization;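 active = mean inhibition across replicates above the hit cutoff set in the primary screen, cut at about 15% in these data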;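 note: loss of FP-Rh probe labeling of LYPLA1 seen as lower polarization; 0% = LYPLA1 with DMSO and 100% = wells lacking LYPLA1 enzyme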
Numbers without * were called inactive; x = not tested or not shown.

SMILES | Fam108B counter | LYPLA1 inh | PME-1 primary | LYPLA2 inh | GSTO1 inh | PAD4 FP inh | LYPLA1 conf
COc1ccc(C(=O)COC(=O)[C@@H](NS(=O)(=O)c2ccccc2)C(C)C)cc1 | x | x | x | x | x | -2 | x
CCOC(=O)N1CC=C2C(C#N)=C(N)C(C#N)(C#N)[C@H](c3ccc(OCC)c(OCC)c3)[C@H]2C1 | 5 | 0 | 18 | 0 | 2 | 0 | x
CCn1c(C)nc2cc(C(=O)NNC(=O)[C@@H](NC(=O)c3cc(OC)cc(OC)c3)C(C)C)ccc21 | x | x | x | x | x | -10 | x
C=CCN1C(=O)c2ccccc2NC1c1cc(Br)cs1 (stereo unspecified) | -2 | -3 | -2 | 0 | 0 | -2 | x
CCOC(=O)c1sc2cc([N+](=O)[O-])cc(SCC(=O)OC)c2c1N | 7 | 15* | 8 | 4 | 36* | -7 | 29*
O=c1c(Cl)c(Cl)cnn1Cc1ccc(F)cc1 | 0 | 1 | 0 | 4 | 9 | 0 | x
CC1Cc2cc(S(=O)(=O)N3CCC(C(=O)N(C)Cc4ccco4)CC3)ccc2N1C(=O)C1CCC1 (stereo unspecified) | 4 | 19* | 3 | 11 | -10 | -2 | 29*
COc1ccc(/C=C2/SC(=S)N(CCCC(=O)Nc3ccccc3C(=O)O)C2=O)cc1 | 2 | 20* | -3 | 22 | 2 | -2 | 19*
O=C(/C=C/c1ccco1)N1CCN(S(=O)(=O)/C=C/c2ccccc2)CC1 | -1 | 2 | 1 | -3 | 0 | -4 | x
CCOC(=O)c1cnc(SCC(=O)Nc2ccc(N3CCOCC3)c(Cl)c2)nc1N | 3 | 16* | 4 | 12 | -3 | 0 | 26*
COCCn1c(SCCCC(=O)c2ccc(Br)cc2)nnc1-c1ccncc1 | -1 | 1 | -4 | -5 | 7 | -4 | x
C/C(=N\NC(=O)c1nnn(-c2nonc2N)c1-c1cccs1)c1ccncc1 | -3 | 25* | 6 | 6 | -5 | 0 | 1
Cc1nc([N+](=O)[O-])c(N2CCN(Cc3ccccc3)CC2)n1Cc1ccccc1 | 0 | 33* | 6 | -1 | 1 | 1 | 33*
COc1cc(/C=N/NC(=O)c2ccc(Cn3cc([N+](=O)[O-])cn3)o2)cc(Br)c1O | 0 | -2 | 0 | -3 | -6 | -8 | x
C[C@H]1CN([C@@H](C)CO)C(=O)c2cc(NC(=O)c3ccncc3)ccc2O[C@H]1CN(C)Cc1ccc(C(=O)O)cc1 | x | x | x | x | x | -1 | x
CSc1ccc(/C=N/Nc2nc(C)cc(=O)[nH]2)cc1 | 2 | 4 | 9 | 3 | -9 | 2 | x
NNc1nc(C(F)(F)F)nc2ccccc12 | 4 | -9 | -1 | -3 | -13 | -3 | x
Cc1ccc(NC(=O)c2sc3nc4c(c(-c5ccco5)c3c2N)CCC4)cc1 | 0 | -9 | 15 | -2 | 7 | -5 | x
COc1ccc(S(=O)(=O)N2CCCCCC2)cc1NC(=O)CN(C)Cc1ccc2c(c1)OCO2 | x | -2 | 22 | -4 | x | -2 | x
CC(=O)Nc1ccc(C(=O)OCC(=O)Nc2ccccc2Sc2ccccc2)cc1 | -15 | -8 | 2 | -21 | -26 | -2 | x
OCCN(CCO)c1ccc(C(c2ccccc2Cl)c2ccc(N(CCO)CCO)cc2Cl)c(Cl)c1 | 14 | 15* | 15 | 14 | 5 | 8 | 17*
Oc1[nH]c2ccc(Br)cc2c1N=NC(=S)Nc1ccc(F)cc1 | 5 | -9 | 13 | -9 | -52 | 1 | x
Oc1ccc(-c2csc(Nc3ncccn3)n2)c(O)c1 | 0 | 0 | 0 | -7 | 21 | -4 | x
O=C(CN1CCN(c2ccccn2)CC1)Nc1cc(C(F)(F)F)ccc1Cl | 7 | 54* | 10 | -5 | 8 | -5 | 55*
CC1CCN(S(=O)(=O)c2ccc3c(c2)CC(C)N3C(=O)C2CCC2)CC1 (stereo unspecified) | 6 | 25* | 11 | 5 | -11 | -3 | 34*
SMILES | Fam108B counter | LYPLA1 inh | PME-1 primary | LYPLA2 inh | GSTO1 inh | PAD4 FP inh | LYPLA1 conf
O=C(CN1CCN(c2ccc(O)cc2)CC1)Nc1ccc(S(=O)(=O)N2CCCC2)cc1 | x | x | x | x | x | -2 | x
CCN(CC)S(=O)(=O)c1cccc(-c2nnc(SCc3nc4ccccc4s3)o2)c1 | -6 | 14* | 0 | -7 | 9 | -5 | 21*
O=Cc1ccc(O)c(O)c1 | -5 | -1 | -2 | -2 | 4 | 3 | x
CCOC(=O)C1CCN(S(=O)(=O)c2ccc3c(c2)CC(C)N3C(=O)C2CCC2)CC1 (stereo unspecified) | 3 | 16* | 0 | 3 | -7 | 0 | 24*
CCC(C(=O)Nc1cc(Cl)c(OC)cc1OC)c1ccccc1 (stereo unspecified) | -3 | 1 | 2 | 6 | 2 | -5 | x
CC(=O)N1CCN(C(=O)COc2ccc(N(C)S(=O)(=O)c3cccs3)cc2)CC1 | -1 | 24* | 6 | 4 | 0 | 4 | -2
COc1ccccc1/C=C/C=N/N1CCN(Cc2ccccc2)CC1 | 4 | 19* | 0 | 16 | 3 | 0 | 12
CCCN(C(=O)c1c(-c2ccccc2)noc1C)c1c(N)n(Cc2ccccc2)c(=O)[nH]c1=O | x | -6 | -6 | 0 | x | -2 | x
COc1ccc(-c2nnc(Nc3nc4c(OC)cccc4s3)o2)cc1 | 1 | 17* | -27 | 18 | -25 | -8 | 41*
Cc1noc(NS(=O)(=O)c2ccc(NC(=O)c3oc4ccc(Cl)cc4c3C)cc2)c1C | 2 | 28* | 9 | 25 | 3 | -4 | 31*
CN(C)c1ccc(C2Nc3cccc4cccc(c34)N2)cc1 | 7 | -2 | 12 | -9 | 20 | -1 | x
COc1ccc(CNC(=O)Cn2ccc3cc(S(=O)(=O)N4CCCC4)ccc32)cc1OC | 3 | 24* | 8 | 13 | 7 | 2 | 3
CC1=NN(c2ccccc2)C(=O)C1N=Nc1ccc(C)cc1 (stereo unspecified) | -2 | 1 | -2 | 1 | 2 | 0 | x
COC(=O)C1(CC2CC(c3cccc(Br)c3)=NO2)CCN(C(=O)OC(C)(C)C)CC1 (stereo unspecified) | 1 | 24* | -4 | 5 | 5 | 5 | 31*
Cn1ncc(Cl)c1C(=O)Nc1sc2c(c1C(N)=O)CCC2 | -2 | 29* | 5 | 0 | -4 | -8 | 4
COc1ccccc1C(=O)COC(=O)c1c(-c2ccccc2)noc1C | 2 | 1 | 0 | 5 | -14 | -4 | x
O=C(Nc1ccc(N2CCN(c3ccc(O)cc3)CC2)cc1)Oc1ccccc1 | 9 | -7 | 0 | 1 | 34 | 0 | x

High-throughput results deposited in PubChem BioAssay by The Scripps Research Institute Molecular Screening Center.
